# Laboratory results as given in the supplement of paper PMC10849652.
# Of roughly 7,900 targets only a part is listed; those with a hit were picked by preference. About 0.6% of all pairs of compound and target were hits. A number with no mark means an inactive call.
# Key:
# Test in all cases: log2 fold change, soluble protein after heating vs DMSO (PISA); higher = thermal stabilisation; K562 cells, 10 uM, 30 min; active = over 0.2 and 3.5 SD of the protein, either way, in both replicates (recomputed)
# [1] = compound: CS(=O)(=O)c1ccc(-c2cnc(N)c(C(=O)Nc3ccccc3)n2)cc1
# How it was run: (§1)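 Values are thermal stability changes relative to control samples and are taken from duplicates. They are stated as log2 fold changes. Before quantification by TMTpro 16plex LC-MS/MS with equalised channel sums, K562 cells at 2×10^6 cells/mL were treated with 10 μM compound for 30 min, heated in aliquots for 3 min across 48°C-58°C, pooled, extracted in PBS with 0.5% NP-40 at 4°C, and centrifuged at 21,000xg for 90 min to give the soluble supernatant.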
# crizotinib = compound: C[C@@H](Oc1cc(-c2cnn(C3CCNCC3)c2)cnc1N)c1c(Cl)ccc(F)c1Cl [crizotinib]
# How it was run: as §1
# [2] = compound: C[C@@H]1COCCN1C2=NC(=NC(=C2)C3(CC3)S(=O)(=O)C)C4=C5C=CNC5=CC=C4
# How it was run: as §1
# [3] = compound: C[C@H](C1=CC=C(C=C1)C(=O)NC2=C3C=CNC3=NC=C2)N
# How it was run: as §1
# duvelisib = compound: C[C@H](Nc1ncnc2nc[nH]c12)c1cc2cccc(Cl)c2c(=O)n1-c1ccccc1 [duvelisib]
# How it was run: as §1
# gandotinib = compound: Cc1cc(Nc2cc(CN3CCOCC3)c3nc(C)c(Cc4ccc(Cl)cc4F)n3n2)n[nH]1 [gandotinib]
# How it was run: as §1
# tozasertib = compound: Cc1cc(Nc2cc(N3CCN(C)CC3)nc(Sc3ccc(NC(=O)C4CC4)cc3)n2)n[nH]1 [tozasertib]
# How it was run: as §1
# [4] = compound: Cc1cc(SCc2sc(-c3ccc(C(F)(F)F)cc3)nc2C)ccc1OCC(=O)O
# How it was run: as §1
# doramapimod = compound: Cc1ccc(-n2nc(C(C)(C)C)cc2NC(=O)Nc2ccc(OCCN3CCOCC3)c3ccccc23)cc1 [doramapimod]
# How it was run: as §1
# ispinesib = compound: Cc1ccc(C(=O)N(CCCN)[C@@H](c2nc3cc(Cl)ccc3c(=O)n2Cc2ccccc2)C(C)C)cc1 [ispinesib]
# How it was run: as §1
# UniProt Q9HAV4, sequence (Q9HAV4 whole entry, looked up): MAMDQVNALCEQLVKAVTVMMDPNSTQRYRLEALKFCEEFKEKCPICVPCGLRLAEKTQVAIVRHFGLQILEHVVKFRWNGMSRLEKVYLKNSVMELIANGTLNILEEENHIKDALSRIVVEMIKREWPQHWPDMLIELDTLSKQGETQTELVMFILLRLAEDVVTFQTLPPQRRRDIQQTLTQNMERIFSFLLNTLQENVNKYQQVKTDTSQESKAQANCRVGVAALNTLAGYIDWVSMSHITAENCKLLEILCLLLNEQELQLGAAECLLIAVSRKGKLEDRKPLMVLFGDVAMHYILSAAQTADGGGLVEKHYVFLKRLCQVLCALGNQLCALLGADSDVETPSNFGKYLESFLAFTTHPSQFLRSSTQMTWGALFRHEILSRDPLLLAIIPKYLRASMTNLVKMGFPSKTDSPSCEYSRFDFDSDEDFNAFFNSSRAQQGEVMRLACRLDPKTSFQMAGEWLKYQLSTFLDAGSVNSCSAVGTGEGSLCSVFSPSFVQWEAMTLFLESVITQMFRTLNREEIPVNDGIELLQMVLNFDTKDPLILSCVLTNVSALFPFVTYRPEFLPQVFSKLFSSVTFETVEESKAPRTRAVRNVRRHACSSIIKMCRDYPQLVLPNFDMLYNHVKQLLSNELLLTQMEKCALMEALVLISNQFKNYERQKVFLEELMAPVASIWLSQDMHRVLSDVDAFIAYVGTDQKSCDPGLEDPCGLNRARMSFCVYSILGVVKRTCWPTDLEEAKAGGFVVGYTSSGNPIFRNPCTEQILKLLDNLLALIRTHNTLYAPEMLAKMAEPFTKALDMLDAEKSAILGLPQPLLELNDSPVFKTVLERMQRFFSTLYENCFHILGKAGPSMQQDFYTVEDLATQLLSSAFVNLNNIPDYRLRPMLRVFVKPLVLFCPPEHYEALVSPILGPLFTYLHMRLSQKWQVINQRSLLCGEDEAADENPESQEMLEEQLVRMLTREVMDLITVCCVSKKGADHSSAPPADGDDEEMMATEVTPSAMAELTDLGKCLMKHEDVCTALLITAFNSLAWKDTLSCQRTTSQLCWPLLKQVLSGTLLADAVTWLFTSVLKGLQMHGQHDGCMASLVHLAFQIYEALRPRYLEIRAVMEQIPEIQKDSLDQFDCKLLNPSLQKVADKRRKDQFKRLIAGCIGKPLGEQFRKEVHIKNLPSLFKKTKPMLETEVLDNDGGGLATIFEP
# UniProt O94967, sequence (O94967 whole entry, looked up): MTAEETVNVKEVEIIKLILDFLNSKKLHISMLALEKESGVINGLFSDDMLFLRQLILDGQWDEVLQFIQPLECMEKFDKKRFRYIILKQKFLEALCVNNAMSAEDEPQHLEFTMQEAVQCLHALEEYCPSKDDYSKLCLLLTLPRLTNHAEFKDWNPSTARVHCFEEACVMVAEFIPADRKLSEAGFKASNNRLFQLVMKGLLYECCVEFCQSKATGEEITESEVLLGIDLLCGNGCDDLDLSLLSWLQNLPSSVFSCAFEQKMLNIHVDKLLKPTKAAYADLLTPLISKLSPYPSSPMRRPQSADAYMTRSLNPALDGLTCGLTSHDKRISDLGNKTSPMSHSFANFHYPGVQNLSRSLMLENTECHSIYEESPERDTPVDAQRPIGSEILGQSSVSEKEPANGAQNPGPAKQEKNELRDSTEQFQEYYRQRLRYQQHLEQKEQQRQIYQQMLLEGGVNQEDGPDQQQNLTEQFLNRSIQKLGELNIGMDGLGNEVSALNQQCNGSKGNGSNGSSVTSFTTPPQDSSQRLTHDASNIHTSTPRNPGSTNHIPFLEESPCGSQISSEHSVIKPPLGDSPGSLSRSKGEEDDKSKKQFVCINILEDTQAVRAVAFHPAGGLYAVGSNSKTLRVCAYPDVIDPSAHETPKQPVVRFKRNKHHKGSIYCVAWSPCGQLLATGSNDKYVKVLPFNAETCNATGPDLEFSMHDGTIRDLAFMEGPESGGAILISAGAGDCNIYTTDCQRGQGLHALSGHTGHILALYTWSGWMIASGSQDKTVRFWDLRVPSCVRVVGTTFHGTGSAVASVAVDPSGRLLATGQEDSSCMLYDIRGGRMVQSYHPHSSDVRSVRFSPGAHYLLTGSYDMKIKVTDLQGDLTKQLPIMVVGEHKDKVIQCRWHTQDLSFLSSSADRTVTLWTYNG
# UniProt Q7Z6J8, sequence (Q7Z6J8 whole entry, looked up): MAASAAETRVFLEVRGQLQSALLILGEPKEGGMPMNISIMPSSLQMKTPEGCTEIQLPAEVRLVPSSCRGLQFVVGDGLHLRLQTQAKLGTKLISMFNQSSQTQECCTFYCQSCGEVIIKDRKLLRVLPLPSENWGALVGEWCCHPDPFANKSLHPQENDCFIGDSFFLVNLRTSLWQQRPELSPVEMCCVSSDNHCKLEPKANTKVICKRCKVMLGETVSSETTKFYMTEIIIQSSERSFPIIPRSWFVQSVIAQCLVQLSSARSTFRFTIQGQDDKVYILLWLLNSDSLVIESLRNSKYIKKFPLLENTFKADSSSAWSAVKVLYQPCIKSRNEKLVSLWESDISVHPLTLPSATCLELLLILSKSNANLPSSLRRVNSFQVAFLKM
# UniProt P07951, sequence (P07951 whole entry, looked up): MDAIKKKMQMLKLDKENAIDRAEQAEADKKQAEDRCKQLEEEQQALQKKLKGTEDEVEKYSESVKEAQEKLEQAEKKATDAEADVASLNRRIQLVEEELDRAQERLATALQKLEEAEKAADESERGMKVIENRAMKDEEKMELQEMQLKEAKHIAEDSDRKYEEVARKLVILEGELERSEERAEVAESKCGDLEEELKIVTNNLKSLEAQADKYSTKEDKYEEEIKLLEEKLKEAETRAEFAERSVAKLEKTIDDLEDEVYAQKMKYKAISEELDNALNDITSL
# UniProt Q96JG6, sequence (Q96JG6 whole entry, looked up): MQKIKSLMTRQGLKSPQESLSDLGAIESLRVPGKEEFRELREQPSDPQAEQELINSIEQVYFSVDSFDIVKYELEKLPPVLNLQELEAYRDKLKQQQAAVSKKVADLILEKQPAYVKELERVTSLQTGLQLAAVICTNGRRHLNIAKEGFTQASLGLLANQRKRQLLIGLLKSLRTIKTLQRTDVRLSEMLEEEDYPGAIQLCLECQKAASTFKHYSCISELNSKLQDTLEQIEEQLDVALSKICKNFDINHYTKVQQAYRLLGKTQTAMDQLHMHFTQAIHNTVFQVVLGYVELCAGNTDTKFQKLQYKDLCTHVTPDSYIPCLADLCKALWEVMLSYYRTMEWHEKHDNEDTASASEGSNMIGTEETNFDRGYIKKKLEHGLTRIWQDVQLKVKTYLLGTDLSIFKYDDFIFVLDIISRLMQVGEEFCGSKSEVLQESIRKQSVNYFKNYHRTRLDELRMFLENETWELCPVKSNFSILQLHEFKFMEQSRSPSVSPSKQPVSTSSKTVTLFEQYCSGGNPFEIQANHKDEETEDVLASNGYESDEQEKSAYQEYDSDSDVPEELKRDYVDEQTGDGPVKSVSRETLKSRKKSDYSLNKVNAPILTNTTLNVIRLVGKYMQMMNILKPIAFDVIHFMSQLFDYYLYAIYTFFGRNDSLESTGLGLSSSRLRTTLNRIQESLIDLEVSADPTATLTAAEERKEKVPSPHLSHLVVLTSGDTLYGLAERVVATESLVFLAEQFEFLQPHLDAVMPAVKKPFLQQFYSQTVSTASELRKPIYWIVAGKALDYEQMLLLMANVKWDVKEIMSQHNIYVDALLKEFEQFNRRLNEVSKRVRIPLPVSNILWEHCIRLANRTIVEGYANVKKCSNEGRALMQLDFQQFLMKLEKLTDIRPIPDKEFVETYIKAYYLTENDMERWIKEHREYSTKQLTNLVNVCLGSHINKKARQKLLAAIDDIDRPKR
# UniProt Q8NCE0, sequence (Q8NCE0 whole entry, looked up): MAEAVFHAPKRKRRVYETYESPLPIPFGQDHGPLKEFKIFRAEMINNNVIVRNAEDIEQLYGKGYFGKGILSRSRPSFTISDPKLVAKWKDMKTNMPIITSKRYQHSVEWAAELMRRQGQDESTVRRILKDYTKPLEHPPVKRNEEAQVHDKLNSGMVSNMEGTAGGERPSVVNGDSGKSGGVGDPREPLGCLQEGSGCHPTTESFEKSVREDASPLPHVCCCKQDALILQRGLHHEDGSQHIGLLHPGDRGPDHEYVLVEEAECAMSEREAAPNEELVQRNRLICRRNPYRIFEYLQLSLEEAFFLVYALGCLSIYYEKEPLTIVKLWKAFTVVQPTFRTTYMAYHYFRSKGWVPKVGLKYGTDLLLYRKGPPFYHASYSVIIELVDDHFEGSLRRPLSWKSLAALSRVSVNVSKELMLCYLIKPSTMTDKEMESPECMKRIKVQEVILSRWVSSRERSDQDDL
# UniProt Q9BUB7, sequence (Q9BUB7 whole entry, looked up): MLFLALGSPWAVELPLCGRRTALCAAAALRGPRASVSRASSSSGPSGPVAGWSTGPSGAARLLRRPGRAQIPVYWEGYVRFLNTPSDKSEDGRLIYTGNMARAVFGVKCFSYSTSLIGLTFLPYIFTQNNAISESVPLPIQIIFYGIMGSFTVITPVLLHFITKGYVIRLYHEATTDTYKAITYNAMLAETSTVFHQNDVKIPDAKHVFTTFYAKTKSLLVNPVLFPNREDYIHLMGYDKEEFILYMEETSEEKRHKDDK
# UniProt Q9UBK9, sequence (Q9UBK9 whole entry, looked up): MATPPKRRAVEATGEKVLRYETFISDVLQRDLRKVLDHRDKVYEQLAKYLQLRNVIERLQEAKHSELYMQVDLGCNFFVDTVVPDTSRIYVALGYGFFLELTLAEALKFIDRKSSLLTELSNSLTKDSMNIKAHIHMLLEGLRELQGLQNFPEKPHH
Target,log2 fold change [1],log2 fold change (crizotinib),log2 fold change [2],log2 fold change [3],log2 fold change (duvelisib),log2 fold change (gandotinib),log2 fold change (tozasertib),log2 fold change [4],log2 fold change (doramapimod),log2 fold change (ispinesib)
XPO5 (UniProt Q9HAV4),-0.008,-0.052,0.021,-0.026,0.007,-0.192,0.03,0.064,-0.043,-0.079
VPS50 (UniProt Q96JG6),0.012,-0.118,0.044,0.049,-0.017,-0.066,0.01,0.086,-0.032,-0.023
UXT isoform 2 (UniProt Q9UBK9),0.063,0.056,0.184,0.006,0.017,0.255,0.021,-0.034,0.017,-0.035
TNFRSF8 (UniProt P28908),0.051,0.15,0.009,-0.073,0.027,0.012,-0.05,-0.063,-0.011,0.029
TTI1 (UniProt O43156),0.075,-0.143,0.003,0.059,-0.03,-0.119,0.041,0.033,0.059,-0.204
WDR47 (UniProt O94967),-0.024,0.048,0.024,-0.003,0.109,0.09,-0.052,-0.011,-0.034,0.025
WDR11 (UniProt Q9BZH6),-0.064,-0.007,0.111,0.059,0.029,-0.291,-0.049,-0.051,0.056,-0.133
USP34 (UniProt Q70CQ2),-0.049,-0.142,0.046,0.051,0.078,-0.131,0.061,0.118,-0.006,-0.007
UBR2 (UniProt Q8IWV8),0,-0.027,-0.063,0.166,0.008,0,-0.03,0.135,0.073,-0.141
TMEM189-UBE2V1 (UniProt I3L0A0),0.063,0.022,0.051,0.051,0.042,0.007,-0.009,-0.034,0.021,0.071
TPM2 (UniProt P07951),-0.016,-0.012,-0.167,-0.29,-0.131,-0.046,0,-0.117,0.059,0.122
VPS53 isoform 4 (UniProt Q5VIR6),0.087,-0.095,-0.004,0.006,-0.033,0,0.061,0.059,0.036,-0.113
UBE3D (UniProt Q7Z6J8),0.002,0.053,0.128,-0.067,0.016,-0.147,0.076,-0.052,-0.01,-0.024
"VARS2, A0A0G2JL52",0.004,0,0.06,0.018,0.012,-0.061,-0.034,0.025,0.048,-0.244 (active)
TMEM70 (UniProt Q9BUB7),0.025,-0.096,0.035,0.002,-0.016,-0.08,-0.016,0.087,-0.017,-0.243
TSEN2 (UniProt Q8NCE0),-0.198,0.052,0.014,0,0.049,-0.127,-0.048,0.056,-0.057,-0.074
